DPM-DC inhibit: S. pneumoniae DPM-DC inhibition; 65,000 compounds, 0.49% hits; purified DPM-DC, PK/LDH coupled NADH fluorescence; AID 556; calls only at 10 µM;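 active means the 320 compounds with the highest percent inhibition in the single-dose primary screen, excluding strongly autofluorescent ones, cut at about 32% in these data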;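 further: kinetic rate of NADH fluorescence loss reporting ADP formed by the decarboxylase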
Fluor 339 460: intrinsic fluorescence of library compounds, ex339/em460 – biochemical, MLSMR library, data from DPM-DC assay, artefact control, profiling panel. 65,000 compounds, 5.5% hits. compound autofluorescence, ex339/em460 nm, NADH buffer; active compounds read high; 1 = no-compound wells, NADH background. fluorescence fold increase at 10 µM. AID 709;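 active means at 10 µM, mean starting fluorescence two-fold or more over control wells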;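 further: signal is the first read of a kinetic run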
NADH coupling: inhibition of NAD/NADH coupling enzymes, library profiling; IC50, µM (top dose mostly 10 µM); AID 774; coupled PK/LDH NADH assays, four targets; 65,000 compounds, 0.02% hits;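 active means single-dose screening hits from any of four coupled enzyme assays that gave an IC50 when retested across doses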;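 further: the DPM-DC format reads NADH fluorescence rather than 340 nm absorbance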
MK inhibit: S. pneumoniae mevalonate kinase inhibition | purified MK, PK/LDH-coupled NADH absorbance 340 nm | inhibition, % at 10 µM | 65,000 compounds, 0.48% hits;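 active means ranked among the strongest by inhibition in the single 10 µM screen, a fixed top-ranked set picked for dose follow-up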
Abs 340nm: absorbance at 340 nm; fold change at 10 µM; 65,000 tested, under 10 active; AID 708; compound absorbance at 340 nm, fold over control;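 active means at 10 µM dose, initial 340 nm absorbance at least 2 fold that of control wells; inactive means change under 2 fold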;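 further: initial absorbance extrapolated from kinetic A340 decline of NADH oxidation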
Spn PMK inh: S. pneumoniae PMK inhibition; purified PMK, PK/LDH-coupled NADH absorbance 340 nm; inhibition, % at 10 µM; 65,000 compounds, 0.49% hits;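 active means top-ranked compounds by inhibition in the single 10 µM screen, taking a fixed number of the strongest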
Of the large screens only hits and unclear results are named; the others gave an inactive call. Shown are actives, neighbours in structure and some others; about 6.3% of the full set was active somewhere.

Cc1ccc2c(c1)-c1c(cnn1CC(=O)Nc1ccccc1N1CCN(C)CC1)CO2	none
COc1ccc(C(=O)NCCCn2ccnc2)cc1	none
CC(=O)Nc1cc2nn(-c3ccccc3)nc2cc1Cl	Fluor 339 460 2.3 (not shown: DPM-DC inhibit)
Cc1nc2c(C(=O)N3CCCCC3)cnn2c(C)c1Cc1ccccc1F	Fluor 339 460 3.2
O=C(Nc1ccc2nsnc2c1)c1cccs1	none
Cn1c2ccccc2c2nn(-c3ccccc3)c(=O)cc21	none
O=C(CSc1ccc(-c2nc3ccccc3[nH]2)cn1)N1CCN(C(=O)c2ccco2)CC1	Fluor 339 460 2.1 (not shown: DPM-DC inhibit)
Cc1occc1C(=O)NC1CCCCCC1	none
COc1cccc(Cn2c(=S)[nH]c3ccc(N4CCOCC4)cc3c2=O)c1	DPM-DC inhibit active, Fluor 339 460 3.71
CN(C)c1nc2n(c(=O)n1)C(C#N)CS2 (configuration not stated)	none
CC(NC(=O)c1cccc(N2CCCC2=O)c1)c1ccc2c(c1)OCCO2 (configuration not stated)	DPM-DC inhibit active
CCOC(=O)c1cccc(N2C(=O)c3ccccc3S2(=O)=O)c1	none
CC1(C)CC(=O)c2cnc(N3CCN(c4ccccc4)CC3)nc2C1	none
COC(=O)C1=C(C)NC2=C(C(=O)CCC2)C1c1cccc(C)n1 (configuration not stated)	Fluor 339 460 3.95 (not shown: DPM-DC inhibit)
COC(=O)c1nc(-c2ccccc2)oc1N(C)C	Fluor 339 460 3.8 (not shown: DPM-DC inhibit)
COC(=O)c1ccc(C(=O)OC)c(NS(=O)(=O)c2ccc(NC(C)=O)cc2)c1	Fluor 339 460 2.2 (not shown: DPM-DC inhibit)
COc1cc(C(=O)Nc2ccc3c(c2)OCO3)ccc1-n1cnnn1	DPM-DC inhibit active
CCn1nnc(NC(=O)c2ccc(-c3ccc(Cl)cc3)o2)n1	Fluor 339 460 2.09
Cc1cc(OCc2nn[nH]n2)c2c(C)c(CC(=O)O)c(=O)oc2c1	Fluor 339 460 3.86 (not shown: DPM-DC inhibit)
COCCNc1cc(C)c(C#N)c2nc3ccccc3n12	Fluor 339 460 2.3 (not shown: DPM-DC inhibit)
Cc1ccc(CNC(=O)c2cc3c(=O)n4ccccc4nc3n(Cc3ccco3)c2=N)cc1	Fluor 339 460 2.3 (not shown: DPM-DC inhibit)
CCOC(=O)c1cc2c(=O)n3ccccc3nc2n(CC2CCCO2)c1=NC(C)=O (configuration not stated)	Fluor 339 460 2
CCc1ccccc1N(C(=O)CCC(=O)Nc1cc(C)on1)C(C(=O)NC1CCCC1)c1ccco1 (configuration not stated)	none
CC(C)Cn1c(N)c(C(=O)NCC2CCCO2)c2nc3ccccc3nc21 (configuration not stated)	Fluor 339 460 2.1 (not shown: DPM-DC inhibit)
O=C(CCCn1c(=O)c2sccc2n(Cc2cc(=O)n3ccccc3n2)c1=O)NCc1ccco1	none
CSc1ccc(CN2CCC(O)CC2)cc1	MK inhibit 58.0
Cc1cc2oc(C(=O)NC3CCS(=O)(=O)C3)c(C)c2cc1C (configuration not stated)	none
COc1ccc(C2C=C(c3cccs3)Nc3nc(CCCO)nn32)cc1 (configuration not stated)	Fluor 339 460 3.93 (not shown: DPM-DC inhibit)
CCC(C)NC(=O)CS(=O)Cc1nc(-c2ccccc2C)oc1C (configuration not stated)	none
CCCCN(C)Cc1c(C)[nH]c2ccc(OCC)cc2c1=O	Fluor 339 460 2.1 (not shown: DPM-DC inhibit)
CCOC(=O)Cn1c(C)c(C#N)c2ccccc21	none
Cc1cc(NS(=O)(=O)c2ccc(-c3ccccc3)cc2)no1	none
COC(=O)c1cc2c([nH]c3ccccc32)c(C)n1	Fluor 339 460 4.84 (not shown: DPM-DC inhibit)
CSc1ccccc1NC(=O)c1cc(-c2cccs2)on1	Fluor 339 460 2.28
CC1=C(C(=O)OCC(C)C)C(c2cc3c(cc2Br)OCO3)NC(=O)N1C (configuration not stated)	none
Cc1ccc(-c2cc(C(F)F)nc(N3CCC(C)CC3)n2)cc1	none
CCc1nc(N2CCN(C(=O)c3ccccc3)CC2)c(C#N)c2c1COC(C)(C)C2	Fluor 339 460 2.3 (not shown: DPM-DC inhibit)
Cc1c(OCc2nn[nH]n2)ccc2c(-c3ccccc3)cc(=O)oc12	none
Nc1cc(N)nc(SCC(=O)NCC2CCCO2)n1 (configuration not stated)	none
N#Cc1nc(-c2ccc(OCc3ccccc3)cc2)oc1NCCN1CCOCC1	Fluor 339 460 3.9 (not shown: DPM-DC inhibit)
O=C(O)c1ccc(CNc2ccccc2C(=O)O)cc1	Fluor 339 460 2.6
CCCCC(=O)Nc1cccc(-c2nc3ncccc3o2)c1	Fluor 339 460 2.3
CC(C)Oc1cc2oc(=O)c3c(c2cc1Cl)CCC3	Fluor 339 460 2.31
O=C(CN1CCC(n2nnc3cc(F)ccc32)CC1)NCc1ccco1	none
COc1cc(C2C(C(=O)N3CCOCC3)=C(C)NC3=C2C(=O)CCC3)ccc1OC(C)=O (configuration not stated)	Fluor 339 460 3.7 (not shown: DPM-DC inhibit)
COC(=O)c1cc2c(=O)n3cccc(C)c3nc2n(Cc2cccnc2)c1=N	Fluor 339 460 2.27 (not shown: DPM-DC inhibit)
N#Cc1c(F)cccc1N1CCOCC1	Fluor 339 460 3.11
CCOc1ccccc1NC(=O)c1c(NC(=O)CNCc2ccco2)sc2c1CCC2	none
CC(C)Cc1nc(N2CCN(C(=O)Cc3ccccc3)CC2)c(C#N)c2c1COC(C)(C)C2	none
CC1Cc2ccccc2N1C(=O)C1CCCN(S(=O)(=O)c2cccc3nsnc23)C1 (configuration not stated)	none
CCNC(=O)c1sc(-c2ccccc2)nc1C	none
O=C(CSc1nnc(-c2ccccc2)o1)N1CCN(c2ccccc2)CC1	none
CCCc1cc(=O)[nH]c(SCC(=O)NC2CCCCC2)n1	none
CCN(CCCn1c(SCC#N)nc2ccccc2c1=O)c1ccccc1	none
Cc1ccc2[nH]c(=O)c3cc(C(=O)NCCN4CCN(C)CC4)sc3c2c1	Fluor 339 460 2.4 (not shown: DPM-DC inhibit)
COCc1cc(C)nc(Nc2ccc(C)c(C)c2)c1C#N	none
CC1CN(S(=O)(=O)c2cccc(C(=O)OCc3cc(=O)oc4cc(O)ccc34)c2)CC(C)O1 (configuration not stated)	Fluor 339 460 3.4 (not shown: DPM-DC inhibit)
CC(C)CCNC(=O)COc1ccc2c3c(c(=O)oc2c1)CCC3	Fluor 339 460 3.1
C=CCNc1oc(-c2cccc3ccccc23)nc1C#N	Fluor 339 460 2.93 (not shown: DPM-DC inhibit)
Cn1c(Cl)cnc1C1CC(=O)c2cc(Cl)ccc2O1 (configuration not stated)	none
COC(=O)c1[nH]c2cccc(OC)c2c1NC(=O)CN1CCOCC1	Fluor 339 460 2.9
Cc1ccc2oc(=O)c3cnn(CC(=O)N(CCCN4CCOCC4)Cc4ccco4)c3c2c1	none
COc1ccc2c(c1)CCc1c(C(=O)N3CCCCCC3)noc1-2	none
CCOC(=O)N1CCC(NC(=O)C2CCN(S(=O)(=O)c3c(C)noc3C)CC2)CC1	none
Cc1c2c(n3c(nc4ccccc43)c1C#N)N(Cc1cccnc1)CC2	Fluor 339 460 5 (not shown: DPM-DC inhibit)
